Among all 2,000 compounds or so, about 190 (9.5%) were called active. Another 14% or so got no clear call; they are omitted.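 The calls were made as follows: active = fitted activation curve crossing 40% at a concentration no higher than the sample's top valid tested dose; inconclusive = flat fitted curve at 30% to 70% activation, or poor curve fit; inactive = signal decrease, flat curve within 30%, or the rest.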 These entries were drawn from the full list.
Assay: HSF-1 reporter activators over prolonged exposure, confirmation, cell-based, mouse, luciferase, cherry-pick, dose (AID 602296);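 also: test compounds applied by themselves with no MG132 co-treatment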
Settings: NIH3T3-HGL HSF-1 response element luciferase, 48 h; series mostly up to 26 µM; activation: at the top concentration

activation, inactive:
CC12CCC(=O)N1C(C(=O)Nc1cccc3ccccc13)CS2 (stereo unspecified) -1.65%
COc1ccc(CNCC(O)COc2ccc(C(C)(C)c3ccccc3)cc2)cc1 (stereo unspecified) -44.6%
COc1ccc(Cl)cc1NC(=O)CCc1nc(-c2ccccc2F)no1 -32.6%
Cc1ccc(-c2ccc(=O)[nH]n2)cc1 6.96%
c1ccc(Cn2nnnc2C(c2cccs2)N2CCc3ccccc3C2)cc1 (stereo unspecified) -61.7%
COc1ccc(N/C=C(\C=C\C#N)S(=O)(=O)c2ccccc2)cc1 2.06%
Cc1cccc(NC(=S)N(CCN(C)C)C(C)c2cccnc2)c1 (stereo unspecified) -1.67%
COCCOC(=O)C1=C(C)NC(C)=C(C(=O)OCCOC)C1/C=C/c1ccccc1OC -6.58%
COc1ccc(C(=O)COC(=O)c2cccnc2SC)cc1 -0.632%
CCOc1ccc(S(=O)(=O)NNC(=S)Nc2ccc(Br)cc2)cc1 0.555%
CCOC(=O)c1c(NC(C)=O)sc2c1CCC(C=NCCCN(CC)CC)=C2Sc1ccccc1 13%
O=C(c1ccc(Br)cc1)N1CCCC(c2nc(-c3cccs3)no2)C1 (stereo unspecified) -37.2%
Cc1[nH]c2ccccc2c1CN1CCN(c2ccccn2)CC1 -15.3%
CCOc1ccc(NC(=O)C2CC(=O)N3CCCN=C3S2)cc1 (stereo unspecified) -13.2%
CCOC(=O)c1nnc(-c2ccccc2)nc1Sc1ccccc1Cl -101%
CCC(NC(=O)/C(=C\c1ccc2c(c1)OCO2)NC(C)=O)C(=O)O (stereo unspecified) -1.08%
Cc1cc(NC(=O)CSc2nc3c(cc2C#N)CCC3)no1 -57.8%
Cc1nonc1C1CCCN1Cc1cn[nH]c1-c1ccc(-c2ccccc2)cc1 (stereo unspecified) -16.4%
Cc1ccc2c(CN3CCN(S(=O)(=O)/C=C/c4ccccc4)CC3)cc(=O)oc2c1 -1.07%
O=C1C2CCCCC2C(=O)N1Cc1ccccc1 (stereo unspecified) -6.54%
CC(C)C(C)N(Cc1ccc(C(=O)O)cc1)C(=O)c1ccc2ccccc2n1 (stereo unspecified) -7.06%
O=C(Nc1ccn(Cc2ccccc2F)n1)c1ccc(COc2ccc(Cl)cc2Cl)o1 -41.2%
Cn1c(CN2CCN(c3ccc(Cl)cc3)CC2)nc2ccccc21 7.35%
Brc1ccc(CSc2nnc(-c3ccccn3)n2Cc2ccco2)cc1 -64.8%
CSc1nc(S(=O)(=O)c2ccc(C)cc2)c(Cl)s1 4.27%
COc1ccc(CCNCc2cc(C)n(-c3ccc(OC)cc3)c2C)cc1 -9.47%
Cc1cc(C(=O)N/N=C/c2ccc([N+](=O)[O-])s2)c2ccccc2n1 -39.8%
Clc1ccc(-n2cc(COCc3ccccc3)nn2)cc1 -82.4%
COc1ccc(Cl)cc1N(CC(=O)Nc1ccccc1SC)S(C)(=O)=O 5.09%
COc1ccc(OC)c(S(=O)(=O)Nc2ccccc2O)c1 -3.47%
CCOC(=O)/C=C/C(=O)OCC(=O)NC(c1ccccc1)c1ccccc1 -43.9%

Reference: PubChem BioAssay AID602296 (Broad Institute, 2012)
